Measurements published in the supplement of paper PMC6555819.

Assays:
Test in all cases: PBM binding z-score (relative to random genomic background probes); higher = stronger binding; sequences stand for … in GC…GCGATTGACAGCGTAGAATGAAGG
[1] = tested on: FXR:RXRa (NR concentration 270 nM, RXRa partner concentration 90 nM)
Procedure, shortened: (§1)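 Each nuclear receptor dimer, without ligand, was incubated for 1 h on custom Agilent 4×180K protein-binding microarrays. Binding was detected with antibodies against each partner (one per run), and scanned fluorescence was regression-normalized. The binding z-scores are referenced to random human genomic background probes.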

[2] = tested on: LXRa:RXRa (NR concentration 270 nM, RXRa partner concentration 90 nM)
Procedure, shortened: as §1

[3] = tested on: LXRa homodimer (NR concentration 270 nM)
Procedure, shortened: as §1

[4] = tested on: LXRb:RXRa (NR concentration 270 nM, RXRa partner concentration 90 nM)
Procedure, shortened: as §1

[5] = tested on: LXRb homodimer (NR concentration 270 nM)
Procedure, shortened: as §1

[6] = tested on: PPARa:RXRa (NR concentration 270 nM, RXRa partner concentration 90 nM)
Procedure, shortened: as §1

[7] = tested on: PPARg:RXRa (NR concentration 180 nM, RXRa partner concentration 90 nM)
Procedure, shortened: as §1

[8] = tested on: PPARg:RXRa 270nM:90nM, anti-RXR (NR concentration 270 nM, RXRa partner concentration 90 nM)
Procedure, shortened: as §1

[9] = tested on: PPARg:RXRa 30nM:10nM, anti-RXR (NR concentration 30 nM, RXRa partner concentration 10 nM)
Procedure, shortened: as §1

[10] = tested on: PPARg:RXRa 90nM:30nM, anti-RXR (NR concentration 90 nM, RXRa partner concentration 30 nM)
Procedure, shortened: as §1

[11] = tested on: PPARg:RXRa DBDmut IVT, anti-RXR (DBD mutation: RXRa K156A/R161A, NR concentration 270 nM, RXRa partner concentration 90 nM)
Procedure, shortened: as §1

[12] = tested on: PPARg:RXRa IVT, anti-PPARg (NR concentration 270 nM, RXRa partner concentration 90 nM)
Procedure, shortened: as §1

[13] = tested on: PPARg DBDmut:RXRa IVT, anti-PPARg (DBD mutation: PPARg1 K132A/R137A, NR concentration 270 nM, RXRa partner concentration 90 nM)
Procedure, shortened: as §1

[14] = tested on: PPARg DBDmut IVT, anti-PPARg (DBD mutation: PPARg1 K132A/R137A, NR concentration 270 nM)
Procedure, shortened: as §1

[15] = tested on: PPARg homodimer (NR concentration 180 nM)
Procedure, shortened: as §1

[16] = tested on: PXR:RXRa (NR concentration 270 nM, RXRa partner concentration 90 nM)
Procedure, shortened: as §1

[17] = tested on: PXR homodimer (NR concentration 270 nM)
Procedure, shortened: as §1

[18] = tested on: RARa:RXR (NR concentration 270 nM, RXRa partner concentration 90 nM)
Procedure, shortened: as §1

[19] = tested on: RARa homodimer (NR concentration 270 nM)
Procedure, shortened: as §1

[20] = tested on: RARb:RXRa (NR concentration 270 nM, RXRa partner concentration 90 nM)
Procedure, shortened: as §1

Sequence	PBM binding z-score [1]	PBM binding z-score [2]	PBM binding z-score [3]	PBM binding z-score [4]	PBM binding z-score [5]	PBM binding z-score [6]	PBM binding z-score [7]	PBM binding z-score [8]	PBM binding z-score [9]	PBM binding z-score [10]	PBM binding z-score [11]	PBM binding z-score [12]	PBM binding z-score [13]	PBM binding z-score [14]	PBM binding z-score [15]	PBM binding z-score [16]	PBM binding z-score [17]	PBM binding z-score [18]	PBM binding z-score [19]	PBM binding z-score [20]
ATCGAAAGGTCGACGTGAGTATAGAGAAAGGGAA	3.97	3.07	-0.0365	2.39	0.422	4.06	2.45	2.9	1.04	2.13	-0.328	1.19	1.19	0.607	0.972	2.21	0.153	2.94	-0.0772	3.82
CAAACTAGGACACAGAGGTCAAAGTCCGTGCGTA	5.53	5.78	6.08	5.13	1.79	5.73	6.63	5.99	3.64	5.73	6.49	6.69	3.32	2.78	5.68	6.16	7.13	6.38	1.48	4.28
ACTCGGAGGACAAAGCTCAGAGCTACGCCAGTGA	-0.419	-0.663	-0.768	-1.06	-0.958	-0.608	0.401	-0.00696	-0.67	-0.314	-0.219	-0.357	-0.787	-1.32	-1.15	-0.902	-0.759	-1.14	-0.639	0.77
TAGCCTAGGTCATGCGGGCCAGTATTGTGTCGGC	3.83	2.94	0.0608	1.71	-0.269	3.48	1.84	2.13	0.0531	1.17	1.92	3.17	-0.152	-1.19	0.001	1.34	-0.847	1.82	-1.27	3.69
CTCGAAAGGTAGGTTGAGGTGAGTATACGGATAA	0.719	-0.128	-0.2	-0.0661	-0.508	0.424	0.0538	0.173	0.0647	0.104	-0.151	0.611	0.405	0.253	0.0947	0.293	-0.116	0.461	-0.0281	0.475
CGAACTAGGTCATTGACAGGACAGTGATTAGTAA	4.44	3.04	0.786	2	-0.0597	4.69	7.36	6.17	3.71	6.08	8.18	8.17	4.22	2.86	1.7	1.91	0.608	2.36	0.564	3.62
CCTCGGAGGACAGAAGGTCAGAGGTGTCCGCTTT	1.1	1.45	0.406	0.796	-0.636	2.06	0.463	1.58	-0.408	0.771	-0.101	0.357	-1.36	-1.55	0.853	1.4	0.183	2.11	0.0276	3.32
TAGCCTAGGTCATTCAGAGGCCAGTATAGAAAGC	4.56	3.63	0.829	2.82	0.598	3.63	2.34	2.29	0.542	1.47	1.43	2.85	0.547	0.364	2	2.58	-0.166	3.25	-0.206	4.09
TCTTGTAGATCAATATAGGTTAAGAAAGTGCGCT	0.801	2.72	0.469	1.28	0.58	1.97	0.81	2.09	3.36	2.56	2.95	2.98	1.55	1.13	0.797	1.67	0.304	1.4	1.22	0.676
TCGAGTAAGTTACCAATGGGGCATTCAGCTTTCT	-0.407	-0.177	-0.53	0.203	-0.792	0.13	-0.296	0.61	0.958	0.917	0.719	-0.101	-0.374	-1.05	-0.441	0.0133	-0.765	0.11	-0.447	-0.0716
CCTCGGAGGACAACAGGAGGACAGAGCTGCCAGA	0.107	0.0624	-0.1	-0.555	-1.29	-0.58	0.442	-0.396	-0.625	-0.907	-0.583	-0.273	-0.847	-1.93	-0.324	-0.247	-0.0933	-0.0397	-0.0805	1.09
AGAACGACGGCAATGAGTTGATAGCACGGGTGGC	-0.823	-0.86	-0.973	-1.01	-0.907	-0.728	0.71	-0.672	-0.309	-0.536	-0.438	-0.402	-0.484	-0.862	-0.865	-0.631	-0.242	-0.819	-0.419	-0.448
CCTCGGAGGACAGAAGGTCAGAGTTGTCCGCTTT	1.19	1.59	0.486	1.21	-0.813	1.88	0.0255	0.907	-0.816	0.173	0.283	0.171	-1.27	-1.42	0.997	1.77	-0.24	2	0.0194	3.16
TCTTGTAGATCAATAGACGTTAAGAAAGTGCGCT	0.594	0.28	-0.214	0.165	0.106	0.212	-0.0755	1.51	2.76	2.26	1.93	0.361	0.093	1.4	-0.0841	0.0599	-0.0185	0.0974	0.424	-0.173
TCGCCTAGGTCAGATCGGGCCAGTATACGCTATA	1.75	1.2	-0.481	0.65	-0.762	1.71	0.474	1.19	1.68	1.28	1.92	1.11	-0.622	-0.724	-0.2	1.23	-0.531	1.05	-0.742	3.12
CCTTACGGGTCACTGACAGGTTCTAGCATTTGGA	4.75	3.1	0.00693	2.9	0.128	4.77	3.89	4.02	1.11	2.83	3.31	3.38	0.541	-0.487	1.98	2.71	-0.239	3.46	0.459	3.63
CCTGATAGGTCATGGTCAGCTAATCTACAGTATG	5.33	4.19	0.689	3.39	0.182	4.96	3.65	3.99	1.25	2.81	3.61	2.99	1.15	0.715	2.24	2.79	0.473	4.02	1.43	4.18
TGAATGAGGTTATAAGAGCAGGGAACGTTGCAAA	1.63	1.78	-0.152	0.923	-0.0285	2.86	1.32	2.13	0.717	1.52	1.21	1.65	0.835	0.627	0.672	0.661	-0.193	1.39	0.226	1.29
TCTGCTAGGTCAACGATGGCCAGCTAATCTGCTA	3.09	2.21	-0.626	1.34	-0.287	3	2.34	2.77	1.8	2.37	4.07	4.02	0.274	-0.0746	0.165	0.871	-1.29	1.9	-0.648	3.94
CGAACTAGGTCATTGACAGGACAGTGCATAGTAA	4.46	3.18	0.766	2.04	-0.0575	4.8	7.55	6.33	3.65	5.79	7.99	8.21	2.11	0.779	1.71	1.76	0.634	2.28	0.279	3.66
CAAACTAGGTCAAAGGTCAATGTCGAGCCAACCA	8.32	7.09	4.92	6.96	2.33	7.33	14	11.7	13.6	14.2	8.75	9.22	5.2	5.46	8.27	7.07	1.86	8.9	4.59	5.51
GGATCGAGGGCATTCGAGTTGATAGCATGGCGAT	0.788	1.56	-0.155	-0.0829	-0.428	1.47	0.73	0.681	-0.121	0.313	2.58	2.38	-0.372	-0.843	0.175	3.64	1.17	1.16	-0.556	1.83
CCTACTGGGCCAAAAGGGTCATTGATGCCGATAA	2.19	2.17	0.372	2.58	-0.642	3.78	3.54	4.35	1.7	3.87	4.13	3.9	-0.517	-1.13	2.18	3.16	0.631	3.57	-0.0364	2.74
TCTTGTAGATCAGCAGGTCAAGAAAGCTGGCCAA	1.17	1.55	0.209	1.59	-0.222	2.5	0.457	2.37	2.48	2.59	1.57	1.61	-0.677	-0.699	0.129	1.6	-0.4	2.18	-0.58	2.01
TCATGTAGATCAAAGGTTAAGAAAGCCGAAGCCT	1.74	2.28	0.326	2.06	-0.197	4.5	8.22	8.1	7.58	8.85	2.23	3.59	0.546	0.593	1.17	2.12	0.246	3.29	0.881	1.91
CTCGGAAGGTCGGTTGAGGTGAGTATACGGATAA	2.43	0.338	-0.673	0.113	-0.399	1.01	-0.0465	-0.0669	-0.473	-0.159	-0.598	0.491	-0.365	-0.461	0.527	1.84	-0.347	0.849	-0.2	1.89
CGTCAAAGTTCAAGGTAACGTATCAGAAAGCAGC	5.57	5.5	2.87	3.2	1.15	4.61	4.11	5.03	1.86	3.65	1.16	2.03	0.808	-0.101	2.73	4.22	3.05	3.48	1.28	4.98
TCATATAGCTAAAGGTGAAAGTCGAACGATATGA	1.12	1.09	-0.213	1.26	-0.321	2.67	2.06	3.08	3.19	3.31	1.54	1.41	0.485	1.01	0.548	0.662	0.459	1.51	0.712	1.62
CGTCCAAGGTCAGCACGTCAGTGAAAGCGACGTG	5.32	3.11	-0.0642	2.37	-0.16	4.23	2.38	2.91	0.448	1.36	2.18	2.13	0.0717	0.0669	1.85	2.31	0.247	3.39	0.134	4.89
